Most compounds without a hit are left out; they make up all but 19% or so of the library.
DT40 TDP1 no CPT: qHTS for Inhibitors of human tyrosyl-DNA phosphodiesterase 1 (TDP1): qHTS in cells in absence of CPT; DT40 Tdp1-/- hTDP1 cells, no CPT, ATP luminescence, 48 h; Potency, µM (series often up to 46.2 µM), most hits filed as inhibitors; actives 15% (n = 420,000); AID 686978, 2013; note: nearly all actives have a fitted effect of over 55% in size
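A cellular qHTS used chicken DT40 cells lacking endogenous Tdp1 but carrying stably transfected human TDP1. Compounds were applied without camptothecin, and cell growth kinetics were judged by ATP-dependent luminescence after ≥48 hr.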
DT40 TDP1 CPT: growth inhibition of DT40 Tdp1-/-;hTDP1 cells with camptothecin (screen for TDP1 inhibitors). AID 686979. chicken DT40 Tdp1-/-;hTDP1 cells + 20 nM CPT, ATP luminescence, 48 h. Potency, µM (titrated, usually from 46.2 µM), usual class: inhibitors. actives 12% (n = 420,000); note: nearly all actives have a fitted effect of over 55% in size
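Chicken DT40 Tdp1-/- cells stably complemented with human TDP1 were seeded at 400 cells/well in medium containing 20 nM camptothecin, exposed to pin-transferred compounds, and grown at 37 °C for at least 48 hr. Viability was read as ATP luminescence.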
HT1080 IDH1KD tx: kills HT-1080 cells with IDH1 knockdown. HT-1080 IDH1 knockdown viability, ATP luminescence, 48 h. Potency, µM (titrated, usually from 46.1 µM), actives largely listed as cytotoxic. actives 2% (n = 360,000). AID 686971
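After a 2 h attachment period, IDH1KD HT-1080 cells took pin-transferred compound for 48 h at 37 °C; ATP-based luminescence after 10 min room-temperature reagent incubation reported viability.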
HT1080NT lethal: kills 2HG-producing HT-1080-NT fibrosarcoma cells; HT-1080-NT fibrosarcoma viability, CellTiter-Glo ATP luminescence, 48 h; Potency, µM (series often up to 46.1 µM), most hits filed as cytotoxic; actives 1.6% (n = 360,000); AID 686970;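 note: NT is the 2HG producing partner of a matched IDH1 knockdown line; nearly all actives have a fitted effect of over 55% in size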
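Luminescent CellTiter-Glo readout after 48 hours of compound exposure at 37 degrees C defined viability of HT-1080-NT cells. Activity was normalized to DMSO wells and cell-free media wells; concentration-response curves were fitted and assigned curve classes.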
ELG1 DNA repair: ELG1-dependent DNA repair inhibition | HEK293T ELG1-luciferase reporter, luminescence, 16 h; DNA damage induced by 5-fluorouridine | Potency, µM (doses to about 46.1 µM), actives largely listed as inhibitors | actives 2.3% (n = 330,000); note: nearly all actives have a fitted effect of over 55% in size
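Reporter activity after DNA damage by 5-fluorouridine is monitored. Compound-treated cells incubate 16 hr at 37 °C, then ONE-Glo is added for 30 min before luminescence reading.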
IL-1B inflam inh: blocks inflammasome-driven IL-1 beta release; THP-1 LPS/ATP IL-1B secretion, AlphaLISA, 16 h; stronger effect = lower value; activity change, % at 57.5 µM; actives 4.7% (n = 360,000); AID 743279; in the data active = activity change below about -50%; inconclusive = mostly about -30% to -49%
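Secreted IL-1B measured by AlphaLISA bead assay after 16 h compound exposure of THP-1 cells; compounds (final up to 57.5 uM) added 1 h before LPS (250 ng/mL) and ATP (1.25 mM) stimulation; lower signal means less secretion.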
Numbers stand for hits; [ ] = another dose, or the depositor's remark. Unless noted, calls come from the whole dose curve; as a rule, active = well fitted curve in the direction sought with a large enough effect; inconclusive = small, poorly fitted or top-dose-only effect, or another doubt; inactive = no such curve, though single readings can be large; an effect the other way counts as inactive or inconclusive.

For O=C(CSCc1ccc(Cl)cc1)N/N=C/c1ccccc1 the results were DT40 TDP1 no CPT inactive, DT40 TDP1 CPT inactive, HT1080 IDH1KD tx inactive, HT1080NT lethal inactive, ELG1 DNA repair inactive and IL-1B inflam inh inactive.
Cc1ccc(C(=O)Nc2ccc(S(=O)(=O)N3CCOCC3)cc2)cc1 was read as DT40 TDP1 no CPT inactive, DT40 TDP1 CPT inactive, HT1080 IDH1KD tx inactive, HT1080NT lethal inactive, ELG1 DNA repair inactive and IL-1B inflam inh inactive.
`Cc1cc(O)c2c(c1O)C(=O)c1c(O)cc(C)c(O)c1C2=O` gave DT40 TDP1 no CPT inactive and DT40 TDP1 CPT inactive.
For O=C(CNC(=O)c1ccc(S(=O)(=O)N2CCCC2)cc1)N/N=C/c1ccccc1Cl the results were DT40 TDP1 no CPT 13µM, DT40 TDP1 CPT inconclusive, HT1080 IDH1KD tx inactive, HT1080NT lethal inactive, ELG1 DNA repair inactive and IL-1B inflam inh inactive.
`Cc1nc(N2CCN(Cc3ccc(Cl)cc3)CC2)c2oc3ccccc3c2n1` gave DT40 TDP1 no CPT 16µM, DT40 TDP1 CPT 23µM, HT1080 IDH1KD tx inconclusive, HT1080NT lethal inactive, ELG1 DNA repair 18µM and IL-1B inflam inh -63.
For COc1cccc(CNC(=S)Nc2cccc(Cl)c2C)c1 the results were DT40 TDP1 no CPT inconclusive, DT40 TDP1 CPT inactive, HT1080 IDH1KD tx inactive, HT1080NT lethal inactive, ELG1 DNA repair inactive and IL-1B inflam inh inactive.
For CCOc1ccc(-c2nc(Cn3c(=O)cc(-c4ccccc4)c4c(C)nn(C)c43)c(C)o2)cc1 the results were DT40 TDP1 no CPT inactive and DT40 TDP1 CPT inactive.
NCc1cc2c3c(c1)CCCN3CCC2 was read as DT40 TDP1 no CPT inactive, DT40 TDP1 CPT inactive, HT1080 IDH1KD tx inactive, HT1080NT lethal inactive, ELG1 DNA repair inactive and IL-1B inflam inh inactive.
Screening c1ccc(Cn2ccnc2C2OCCO2)cc1 returned DT40 TDP1 no CPT inconclusive, DT40 TDP1 CPT inactive, HT1080 IDH1KD tx inactive, HT1080NT lethal inactive and IL-1B inflam inh inactive.
`O=C1CCC(=O)O1` gave DT40 TDP1 no CPT inactive, DT40 TDP1 CPT inactive, HT1080 IDH1KD tx inactive, HT1080NT lethal inactive, ELG1 DNA repair inactive and IL-1B inflam inh -54.
`CC(NC(=O)c1ccccc1Cl)c1ccc(-n2ccnc2)cc1` (centres undefined) gave DT40 TDP1 no CPT inactive, DT40 TDP1 CPT inactive, HT1080 IDH1KD tx inactive, HT1080NT lethal inactive and IL-1B inflam inh inactive.
CC(=O)N1CCN=C1SCc1cccc(C)c1 was read as DT40 TDP1 no CPT inactive, DT40 TDP1 CPT inactive, HT1080 IDH1KD tx inactive, HT1080NT lethal inactive, ELG1 DNA repair inactive and IL-1B inflam inh inactive.
`CC(=O)c1c(C)nn(CC(O)Cn2c3c(c4cc(C)ccc42)CCCC3=O)c1C` (centres undefined) gave DT40 TDP1 no CPT inconclusive, DT40 TDP1 CPT inconclusive, HT1080 IDH1KD tx inactive, HT1080NT lethal inactive, ELG1 DNA repair inconclusive and IL-1B inflam inh -62.
`O=Cc1ccnc2ccccc12` gave DT40 TDP1 no CPT inactive and DT40 TDP1 CPT 2.8µM.
For Cc1ccc(C(=O)NC(=S)Nc2ccc(-c3cc4ccccc4oc3=O)cc2)c(C)c1 the results were DT40 TDP1 no CPT 23µM, DT40 TDP1 CPT inconclusive, HT1080 IDH1KD tx inactive, HT1080NT lethal inactive, ELG1 DNA repair inactive and IL-1B inflam inh inactive.
Screening O=C(CSc1nc(-c2ccccc2)cs1)NCCN1C(=O)CSC1=O returned DT40 TDP1 no CPT inactive, DT40 TDP1 CPT inactive, HT1080 IDH1KD tx inactive, HT1080NT lethal inactive, ELG1 DNA repair inconclusive and IL-1B inflam inh inactive.
For Cc1cc(=O)oc2c3c(cc(OCC(=O)NCC4CCC(C(=O)O)CC4)c12)OC(C)(C)CC3 (centres undefined) the results were DT40 TDP1 no CPT inactive, DT40 TDP1 CPT inactive, HT1080 IDH1KD tx inactive, HT1080NT lethal inactive, ELG1 DNA repair inactive and IL-1B inflam inh inactive.
`Cc1cc(=O)n2[nH]c(C(F)(F)F)c(-c3ccccc3)c2n1` gave DT40 TDP1 no CPT inconclusive, DT40 TDP1 CPT inactive, HT1080 IDH1KD tx inactive, HT1080NT lethal inactive, ELG1 DNA repair inactive and IL-1B inflam inh inactive.
Screening Cc1ccc(NC(=O)Cn2c(=O)n(CCC(=O)NCc3ccccc3Cl)c(=O)c3ccccc32)cc1 returned DT40 TDP1 no CPT 21µM and DT40 TDP1 CPT 16µM.
COc1ccc(CC(=O)Nc2nc(-c3ccc(F)c(F)c3)cs2)cc1 was read as DT40 TDP1 no CPT 16µM, DT40 TDP1 CPT 21µM, HT1080 IDH1KD tx inconclusive, HT1080NT lethal 18µM, ELG1 DNA repair 21µM and IL-1B inflam inh -85.
CN(C1CCCCC1)S(=O)(=O)c1ccc(NC(=O)C2CCCCC2)cc1 was read as DT40 TDP1 no CPT 20.6µM, DT40 TDP1 CPT 16.4µM, HT1080 IDH1KD tx inconclusive, HT1080NT lethal inactive[9.24 µM], ELG1 DNA repair inconclusive and IL-1B inflam inh inactive.
Cc1cc(C)nc(-n2nc(C)cc2NC(=O)CNC(C)c2ccccc2)n1 (centres undefined) was read as DT40 TDP1 no CPT 20.6µM, DT40 TDP1 CPT inconclusive, HT1080 IDH1KD tx inactive, HT1080NT lethal inactive, ELG1 DNA repair inactive and IL-1B inflam inh inactive.
Screening CC1CCN(C(=O)Cn2cc(SCC(=O)NCc3ccc(F)cc3)c3ccccc32)CC1 returned DT40 TDP1 no CPT 20.6µM and DT40 TDP1 CPT inconclusive.
Screening CSc1ccc(CCNC(=O)C2CCCN(S(=O)(=O)N3CCOCC3)C2)cc1 (centres undefined) returned DT40 TDP1 no CPT inactive, DT40 TDP1 CPT inactive, HT1080 IDH1KD tx inactive, HT1080NT lethal inactive, ELG1 DNA repair inactive and IL-1B inflam inh inactive.
`Cc1cc(C)n(CC(O)Cn2c(C)c(C)c3ccccc32)n1` (centres undefined) gave DT40 TDP1 no CPT inactive, DT40 TDP1 CPT inactive, HT1080 IDH1KD tx inactive, HT1080NT lethal inactive, ELG1 DNA repair inactive and IL-1B inflam inh inactive.
`COc1ccc(CCNC(=O)c2cc(S(=O)(=O)N3CCOCC3)ccc2F)cc1` gave DT40 TDP1 no CPT inconclusive, DT40 TDP1 CPT inconclusive, HT1080 IDH1KD tx inactive, HT1080NT lethal inactive, ELG1 DNA repair inactive and IL-1B inflam inh inactive.
Screening O=C(CCCn1c(=O)c2ccccc2n(Cc2ccc(F)cc2Cl)c1=O)NCCc1ccc(Cl)cc1 returned DT40 TDP1 no CPT 18µM and DT40 TDP1 CPT inconclusive.
For Nc1nc2ncccc2cc1C(=O)NCCc1cccs1 the results were DT40 TDP1 no CPT 13µM, DT40 TDP1 CPT 23µM, HT1080 IDH1KD tx 15µM, HT1080NT lethal inactive and IL-1B inflam inh inactive.
`COc1cccc(C(C)(O)c2nc(-c3csc4ccccc34)cs2)c1` (centres undefined) gave DT40 TDP1 no CPT inactive, DT40 TDP1 CPT inconclusive, HT1080 IDH1KD tx inconclusive, HT1080NT lethal 21µM and IL-1B inflam inh inactive.
`Cc1nn(-c2ccccc2)c(Cl)c1C(=O)N1CCN(c2ncnc3c2cnn3-c2ccccc2)CC1` gave DT40 TDP1 no CPT 4.11µM, DT40 TDP1 CPT 3.26µM, HT1080 IDH1KD tx inconclusive, HT1080NT lethal 20.6µM, ELG1 DNA repair 7.31µM and IL-1B inflam inh -73.7.

Screening results (PubChem BioAssay)
